The nature of test [1]: anti-His antibody binders, primary screen, artefact control for SMM control protein annotation, biochemical, small-molecule microarray, 635 nm fluorescence (AID 1128).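 Further: score merges feature fluorescence with signal-to-noise for each printed compound spot.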 The settings on record: anti-His Alexa647 antibody binding, higher = more signal.
The subject of test [2] is Human papillomavirus type 1a E7 protein (residues 1-88). Put plainly: HPV1a E7 small-molecule binders, primary screen, biochemical, small-molecule microarray, residues 1-88, 635 nm (AID 1129). The conditions noted are these: small-molecule microarray binding, fluorescence 635 nm; higher = more signal.
Test [3] has as its target Focal adhesion kinase 1 (Homo sapiens) (UniProt Q05397). As to the kind of experiment: small-molecule microarray binders of FAK, primary screen, biochemical, 635/667 nm fluorescence, BSA, DTT (AID 1130).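 Further: composite of spot emission at 667 nm and signal to noise over triplicate slides.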 The settings on record: PTK2 binding, 635 nm fluorescence, higher = more signal.
Test [4] deals with Fibrinogen (Alexa647-labelled). As to the kind of experiment: fibrinogen binders on compound microarrays, profiling panel, artefact control for SMM control-protein annotation, biochemical, small-molecule microarray, 635/667 nm fluorescence (AID 1131).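 Further: z-score merges 667 nm fluorescence with per-spot signal-to-noise over triplicate slides.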 The settings on record: fibrinogen-A647 binding fluorescence, higher = more signal.
The target in test [5] is Follistatin (Homo sapiens) (UniProt P19883). As to the kind of experiment: follistatin binders on small-molecule microarrays, primary screen, biochemical, small-molecule microarray, 635/667 nm fluorescence (AID 1132). The settings on record: FST binding, 635 nm fluorescence, higher = more signal.
Chain of Follistatin (Homo sapiens) (P19883 whole entry, looked up): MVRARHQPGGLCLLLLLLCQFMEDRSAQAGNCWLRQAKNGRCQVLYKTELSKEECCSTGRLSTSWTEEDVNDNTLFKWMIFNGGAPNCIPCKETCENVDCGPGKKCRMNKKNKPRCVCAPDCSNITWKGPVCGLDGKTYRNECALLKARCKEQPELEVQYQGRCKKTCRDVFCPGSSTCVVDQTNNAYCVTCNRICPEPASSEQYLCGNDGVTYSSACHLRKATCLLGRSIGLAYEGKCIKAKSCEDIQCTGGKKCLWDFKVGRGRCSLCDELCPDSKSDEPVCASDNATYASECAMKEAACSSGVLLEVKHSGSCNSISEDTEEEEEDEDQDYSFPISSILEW
Test [6] deals with Fibroblast growth factor 2 (Homo sapiens) (UniProt P09038). As to the kind of experiment: FGF2 binders on small-molecule microarrays, primary screen, biochemical, small-molecule microarray, 635/667 nm fluorescence (AID 1133). The conditions noted are these: small-molecule microarray binding, FGF2, fluorescence 635/667; higher = more signal.
Chain of Fibroblast growth factor 2 (Homo sapiens) (P09038 whole entry, looked up): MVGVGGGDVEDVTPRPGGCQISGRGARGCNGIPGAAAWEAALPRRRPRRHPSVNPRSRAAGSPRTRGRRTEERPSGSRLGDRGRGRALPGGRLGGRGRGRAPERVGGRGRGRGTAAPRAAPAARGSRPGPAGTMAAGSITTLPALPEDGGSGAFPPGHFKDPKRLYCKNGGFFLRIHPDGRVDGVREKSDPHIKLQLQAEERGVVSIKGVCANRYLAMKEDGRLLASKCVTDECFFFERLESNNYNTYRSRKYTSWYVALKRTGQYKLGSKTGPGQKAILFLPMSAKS
Test [7] in a line: mitochondrial membrane potential change in A549 cells, profiling panel, cell-based, JC-1 fluorescence, basal, 24 h, 100 nL (AID 1138).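 Further: A549 lung adenocarcinoma cells under basal conditions with no added stimulus; test concentration not given here.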 The settings on record: higher = more signal.
In the next test the test system is Lefty1. As to the kind of experiment: Lefty1 binders on small-molecule microarrays, primary screen, biochemical, small-molecule microarray, 635/667 nm fluorescence (AID 1139). The settings on record: small-molecule microarray binding, fluorescence 635/667; higher = more signal.
In test [8] the test system is wheat germ agglutinin (Triticum aestivum), Alexa647-labelled. Put plainly: wheat germ agglutinin binders on compound microarrays, profiling panel, artefact control for SMM control-protein annotation, biochemical, small-molecule microarray, 635/667 nm fluorescence (AID 1140).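 Further: score merges 667 nm feature emission with signal to noise over triplicate slides.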 The conditions noted are these: WGA-A647 binding, 635 nm fluorescence, higher = more signal.
The target of test [9] is Luciferin 4-monooxygenase (Photinus pyralis) (UniProt P08659). Put plainly: firefly luciferase enzyme inhibitors, primary screen, biochemical, luminescence, purified enzyme, 2006 set (AID 1141).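 Further: cell-free assay with purified firefly luciferase at 100 ng per well in PBS; test concentration not given here.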 The conditions noted are these: SteadyGlo luminescence, 30 min, higher = more signal, called active from +8 up or from −8 down.
Chain of Luciferin 4-monooxygenase (Photinus pyralis) (P08659 whole entry, looked up): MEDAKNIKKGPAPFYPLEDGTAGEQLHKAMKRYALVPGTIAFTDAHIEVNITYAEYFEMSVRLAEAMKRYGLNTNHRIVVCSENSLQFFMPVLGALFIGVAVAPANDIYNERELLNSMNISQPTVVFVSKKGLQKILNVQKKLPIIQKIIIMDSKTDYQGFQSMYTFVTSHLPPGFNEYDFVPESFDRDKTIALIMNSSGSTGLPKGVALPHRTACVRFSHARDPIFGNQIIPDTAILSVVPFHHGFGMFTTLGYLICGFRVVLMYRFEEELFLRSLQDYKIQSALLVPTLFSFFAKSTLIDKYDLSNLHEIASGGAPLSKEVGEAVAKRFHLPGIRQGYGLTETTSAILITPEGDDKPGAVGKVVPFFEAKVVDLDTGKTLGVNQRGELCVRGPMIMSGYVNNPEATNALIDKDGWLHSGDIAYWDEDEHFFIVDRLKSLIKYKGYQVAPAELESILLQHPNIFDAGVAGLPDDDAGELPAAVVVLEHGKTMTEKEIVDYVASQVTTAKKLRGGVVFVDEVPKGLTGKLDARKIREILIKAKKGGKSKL

Structures are written as SMILES. Activity calls are given as the source filed them.

Chain of Focal adhesion kinase 1 (Homo sapiens) (Q05397 whole entry, looked up): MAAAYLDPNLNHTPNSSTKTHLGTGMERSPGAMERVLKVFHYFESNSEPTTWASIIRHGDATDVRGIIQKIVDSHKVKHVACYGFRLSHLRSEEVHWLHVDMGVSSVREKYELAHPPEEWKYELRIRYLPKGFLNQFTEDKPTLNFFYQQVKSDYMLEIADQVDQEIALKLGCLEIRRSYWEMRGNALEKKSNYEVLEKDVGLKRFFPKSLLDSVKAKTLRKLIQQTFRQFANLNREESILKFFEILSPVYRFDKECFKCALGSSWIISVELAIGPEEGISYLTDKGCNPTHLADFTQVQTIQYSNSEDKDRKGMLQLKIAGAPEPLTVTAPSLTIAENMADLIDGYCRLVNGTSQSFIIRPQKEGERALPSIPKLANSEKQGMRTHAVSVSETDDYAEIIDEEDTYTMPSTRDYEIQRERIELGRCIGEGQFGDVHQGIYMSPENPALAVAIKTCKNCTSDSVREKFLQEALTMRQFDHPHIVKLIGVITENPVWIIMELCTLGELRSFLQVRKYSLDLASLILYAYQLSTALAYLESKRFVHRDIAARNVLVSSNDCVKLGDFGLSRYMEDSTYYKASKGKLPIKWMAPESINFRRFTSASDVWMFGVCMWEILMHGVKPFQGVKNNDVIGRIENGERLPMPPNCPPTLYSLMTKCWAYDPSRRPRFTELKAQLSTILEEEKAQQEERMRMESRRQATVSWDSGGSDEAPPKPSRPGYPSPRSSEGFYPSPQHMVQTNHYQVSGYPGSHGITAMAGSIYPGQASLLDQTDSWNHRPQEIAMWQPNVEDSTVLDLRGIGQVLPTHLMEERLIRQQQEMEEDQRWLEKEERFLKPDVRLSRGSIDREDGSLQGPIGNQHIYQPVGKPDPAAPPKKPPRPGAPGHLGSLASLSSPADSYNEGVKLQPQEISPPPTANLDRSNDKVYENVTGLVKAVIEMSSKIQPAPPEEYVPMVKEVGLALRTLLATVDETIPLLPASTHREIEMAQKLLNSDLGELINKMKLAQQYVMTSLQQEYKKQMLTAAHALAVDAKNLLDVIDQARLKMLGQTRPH

With `COC(=O)Cn1c(C(=O)N2CCCC2)cc2c1C[C@H]1CN(C(=O)c3ccccc3)[C@@](Cc3ccc(F)cc3)(C(=O)OC)[C@@H]21`, the composite z-score was 0.712 in test [1]; -0.25 in test [2]; 0.386 in test [3]; -0.288 in test [4]; 0.237 in [5]; -0.438 in test [6]. For the same molecule, the figures for the composite z-score (with Lefty1; in test [8]) were -0.3 and 0.647, respectively. Further, the z-score in test [7] is 1.39; in test [9], 1.22 (inactive).
Regarding `Cc1ccc(C(C)CC(O)C2C=CC3C(=O)N(c4ccccc4)C(=O)C3N2Nc2ccc(C(C)C)cc2)o1` (stereo not given), the composite z-score in test [1] is 0.953; in [2] it was 1.16; in [3], 0.423; in test [4], 0.59; in test [5], 0.75; in test [6], -0.14. Moreover, the composite z-score with Lefty1 is -0.795; in test [8], 1.15. For the same molecule, the z-score in test [7] is -0.678; in [9] it was -0.528 (inactive).
On to `C=CC[C@@]12N=C(c3ccc(OCCCO)cc3)O[C@@H]1c1ccccc1N(CCS(=O)(=O)c1ccccc1)C2=O`, for which the composite z-score in test [1] turned out to be 0.954; in [2], 1.22; in test [3], 0.87; in [4], 0.944; in test [5], 1.3; in test [6] it was 1.55. Further, the composite z-score was 0.51 with Lefty1 and 0.961 in test [8]. The values for the z-score in [7] and in [9] were 0.699 and -12.1 (active), respectively.
With `C=C1C2CC3C(=C4C(CO[C@@H]4[C@H]4CCCN4S(=O)(=O)c4ccccc4[N+](=O)[O-])C4C(=O)N(C)C(=O)C34)CC2C(=O)N1C` (stereo not given in full), the composite z-score in [1] was -0.382; in [2] it was 0.128; in [3] it was 0.0722; in test [4] it was 0.412; in test [5] it was 0.482; in [6], 0.425. The values for the composite z-score (in the test on Lefty1; in [8]) were 0.218 and 0.337, respectively. Besides, the values for the z-score in test [7] and in [9] were 0.225 and 0.101 (inactive), respectively.
Consider `CC(CO)N1C(=O)[C@@H]2C3C(=O)OCCC/C=C\[C@H]3OC23C=CCN(Cn2nnc4ccccc42)C(=O)[C@@H]13` (stereo not given in full), for which the composite z-score in [1] was 3.15; in test [2], -0.589; in test [3], -0.923; in test [4] it was -0.326; in test [5], -0.171; in test [6], -0.614. Also, the composite z-score in the test with Lefty1 is -0.13; in test [8] it was -0.276. The z-score in test [7] is 0.918; in [9], 0.196 (inactive).
For the molecule `COc1cc(CO)cc(I)c1O[C@H]1C=C(C(=O)NCCO)C[C@@H](NCc2ccccc2F)[C@@H]1O`, the composite z-score in [1] was 0.271; in [2], 1.17; in test [3], 0.0691; in test [4], 0.124; in [5] it was 0.347; in test [6], 0.974. For the same molecule, the composite z-score with Lefty1 was 1.19; in test [8] it was 0.278. In addition, the z-score in [7] was 1.72; in test [9], -0.0791 (inactive).
On to `COCCOC(=O)N1C(=O)[C@@]2(c3cc(C#CC4=CCCCC4)ccc31)[C@H](c1ccc(O)cc1)N1[C@H](c3ccccc3)[C@H](c3ccccc3)OC(=O)[C@H]1[C@@H]2C(=O)Nc1nc2ccccc2s1`, for which the composite z-score is 0.494 in test [1]; 1.21 in [2]; 0.822 in [3]; 0.93 in test [4]; 0.862 in [5]; 1.08 in test [6]. Moreover, the composite z-score in the test on Lefty1 turned out to be 1.52; in test [8], 0.657. In addition, the figures for the z-score in [7] and in test [9] were -1.94 and -0.946 (inactive), respectively.
Consider `COCCOC(=O)N1C(=O)[C@@]2(c3cc(C#CC4(O)CCCCCC4)ccc31)[C@H](C(=O)N1CCCCCCC1)[C@H]1C(=O)O[C@H](c3ccccc3)[C@H](c3ccccc3)N1[C@@H]2c1ccc(OCCO)cc1`, for which the composite z-score was determined as 2.68 in test [1]; 1.24 in [2]; 1.13 in [3]; 0.95 in test [4]; 1.49 in test [5]; 1.77 in test [6]. Further, the results for the composite z-score (in the test with Lefty1; in test [8]) were 1.7 and 1.09, respectively. Further, the z-score was -1.18 in [7] and -2.13 (inactive) in test [9].
Regarding `C=C[C@@H](COC(C)=O)NS(=O)(=O)c1ccc(Br)cc1`, the composite z-score in [1] was 0.188; in test [2] it was 0.374; in [3], 0.0776; in test [4], 0.156; in test [5], 0.635; in test [6], 0.617. Moreover, the results for the composite z-score (with Lefty1; in [8]) were 0.283 and 0.428, respectively. Besides, the z-score in [7] was -0.367; in test [9] it was -0.823 (inactive).
For the molecule `CCCCN1CC=CC23O[C@@H]4/C=C\CCC(C)OC(=O)C4[C@H]2C(=O)N(CCCCCCO)[C@@H]3C1=O` (stereo not given in full), the composite z-score is 0.539 in test [1]; 0.0554 in [2]; -0.266 in test [3]; -1.22 in test [4]; -0.454 in test [5]; -0.668 in test [6]. In addition, the composite z-score with Lefty1 is -0.74; in [8], -0.465. Also, the z-score was 0.376 in test [7] and -0.393 (inactive) in [9].
For the molecule `O=C1O[C@@H](c2ccccc2)[C@@H](c2ccccc2)N2[C@@H](c3ccc(O)cc3)[C@]3(C(=O)Nc4ccc(C#CCCO)cc43)[C@@H](C(=O)Nc3nc4ccccc4s3)[C@H]12`, the composite z-score was determined as 0.709 in [1]; 1.23 in [2]; 0.31 in [3]; 0.682 in test [4]; 1.25 in test [5]; 1.01 in [6]. For the same molecule, the figures for the composite z-score (in the test on Lefty1; in test [8]) were 0.531 and 0.552, respectively. Besides, the z-score in test [7] was -2.38; in [9], -0.155 (inactive).
Turning to `Cc1ccc(S[C@]2(C(=O)NC3CC3)CC(=O)N(Cc3ccccc3Cl)[C@@H]2c2ccc(CO)cc2I)cc1`, the composite z-score in test [1] was determined as 2.99; in [2], 1.05; in test [3], 1.31; in test [4] it was 0.811; in [5], 1.45; in [6], 1.67. Besides, the composite z-score in the test with Lefty1 was 0.101; in test [8], 0.277. Besides, the z-score in test [7] is 0.677; in test [9], 0.352 (inactive).
As to `C=CCC(OC(C)=O)[C@@H]1[C@@H](N(Cc2ccc(-c3ccccc3)cc2)C(=O)c2cccc3ccccc23)c2cc(OCCCO)ccc2N1C(=O)Cc1ccc2ccccc2c1` (stereo not given in full), the composite z-score was 0.23 in [1]; -0.0083 in test [2]; -0.0525 in [3]; -0.545 in test [4]; 0.295 in [5]; -0.327 in [6]. Moreover, the composite z-score amounted to 0.191 in the test with Lefty1 and 0.605 in [8]. Besides, the z-score in [7] was 0.31; in [9] it was -0.105 (inactive).
Turning to `COc1c(C)cc(-c2cc3c(c(-c4ccccc4)n2)[Si](C(C)C)(C(C)C)OC3)cc1C`, the composite z-score in [1] is 0.188; in [2] it was -0.892; in test [3], -0.353; in test [4], 0.363; in test [5], 0.134; in test [6], 0.514. Also, the values for the composite z-score (in the test on Lefty1; in test [8]) were -0.135 and 0.245, respectively. Also, the z-score in [7] is 0.439; in test [9] it was 0.411 (inactive).
Turning to `[N-]=[N+]=NCc1ccccc1[C@H]1OC(c2ccc(OCCCO)cc2)=N[C@@]1(CCS(=O)(=O)c1ccccc1)C(N)=O`, the composite z-score in test [1] is 2.08; in [2] it was 1.18; in [3], 0.238; in test [4], 1; in test [5], 1.18; in test [6] it was 1.26. Further, the figures for the composite z-score (with Lefty1; in test [8]) were -0.456 and 1.16, respectively. The results for the z-score in [7] and in [9] were -1.14 and -3.95 (inactive), respectively.
As to `CC(C)(C)N1CC=CC23O[C@@H]4C=CCOC(=O)[C@@H]4[C@H]2C(=O)N(CCCO)[C@@H]3C1=O` (stereo not given in full), the composite z-score in test [1] was -1.08; in test [2], -1.21; in test [3], -0.595; in test [4], -1.79; in test [5] it was -1.79; in [6], -1.28. Further, the composite z-score with Lefty1 is -1.34; in test [8], -1.13. Moreover, the figures for the z-score in [7] and in [9] were -0.908 and -0.11 (inactive), respectively.
